Measured values from PubChem BioAssay AID652040 (Broad Institute, 2013).
Results with a measured potency or affinity are listed apart. Active and inactive are the calls of the source.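 The calls were made as follows: active = falling luciferase signal whose fitted half-maximal concentration is at most twice the top tested dose; inconclusive = flat inhibition between 30 and 70% or a poor curve fit; inactive = the rest.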

assay: off-target signal loss in HeLa-CEM21 co-culture – HeLa F-luc CTL cells, cherry-picked, counter-screen for HIV-1 Env fusion inhibitor project, dose response (AID 652040); conditions: HeLa-F-luc CTL cells with CEM21, firefly luciferase counterscreen; series mostly up to 35 µM;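 also: more negative values mean stronger loss of luciferase signal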

Compound | outcome
CC(C)(C)c1ccc(-c2noc(CCC(=O)NCC3CCCO3)n2)cc1 (stereo unspecified) | inactive
O=C(Nc1ccncc1)c1ccc(Cl)c(S(=O)(=O)N2CCc3ccccc32)c1 | inactive
CCCc1cc(C(=O)NCc2ccc(OC)cc2)no1 | inactive
COc1ccccc1N/C(N)=N/c1nc(CSc2ccc(C)cc2)cc(=O)[nH]1 | inactive
Cc1[nH]c2ccccc2c1/C=N\NC(=O)c1ccccc1Cl | inactive
CCCCCCCn1c2c(c(=N)c3c1CCC3)CCCC2 | inactive
COCC(C)n1c(-c2ccc3c(c2)NC(=O)CO3)csc1=Nc1ccc(OC(F)F)cc1 (stereo unspecified) | inactive
COc1ccc(OC2C(=O)N(Cc3ccc4c(c3)OCO4)C2c2cccs2)cc1 (stereo unspecified) | inactive
N#Cc1ccc(CN2CCN(C(=O)CNC(=O)Cc3cccc4ccccc34)CC2)cc1 | inactive
CC(C)CNS(=O)(=O)c1ccc(CCC(=O)N2CCN(Cc3ccc4c(c3)OCO4)CC2)cc1 | inactive
COCCCn1c(-c2ccc(S(=O)(=O)N3CCOCC3)cc2)csc1=Nc1ccccc1 | inactive
CCc1ccc(-c2nc(CN3CCC(C(=O)NCCc4ccc(OC)c(OC)c4)CC3)c(C)o2)cc1 | inactive
C[C@H]1NC(=O)[C@@]2(C)[C@H](c3ccccc3)[C@H]3COc4ccccc4[C@@H]3N2C1=O | inactive
Cc1ccc(Cn2nnnc2CN2CCC(c3nc4ccc(Cl)cc4[nH]3)CC2)cc1 | inactive
C=CCNc1nc2c(c(=O)n(C)c(=O)n2C)n1CCCCCC | inactive
CCOC(=O)C(C)Oc1cccc2c(=O)n(CC(=O)NCCc3ccc(OC)c(OC)c3)ccc12 (stereo unspecified) | inactive
